Screens from PubChem BioAssay.
In the library only some 1% were active in any assay of this set; here they are far more common.
RTF Ca sens act – increases calcium sensitivity of human cardiac regulated thin filaments. P19429+P45379. IANBD-labeled TnC RTF fluorescence at EC20 calcium; 0% EC20 calcium, 100% full calcium. activation, % at 7.2 µM. 340,000 tested, 0.24% active. AID 493008;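 active = activation above the mean over all tested compounds plus 3 SD, cut at about 30% in these data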;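 note: rise in fluorescence read as greater calcium sensitivity of cardiac thin filaments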
Keap1 Nrf2 FP – Keap1-Nrf2 (human) interaction inhibition; Keap1 Kelch-Nrf2 peptide fluorescence polarization, 1536-well; inhibition, % at 9.4 µM; 340,000 tested, 0.15% active; AID 504523; in the data active = inhibition above about 12%;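 note: human Keap1 Kelch domain with fluorescein labeled Nrf2 9mer peptide probe; higher means more block of Keap1 binding to Nrf2 peptide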
Cardiac RTF inh – cardiac RTF calcium desensitization; inhibition, % at 7.15 µM; IANBD-labeled cardiac RTF, Ca2+ fluorescence; 340,000 tested, 0.12% active; P19429+P45379;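 active = inhibition above the mean inhibition of all tested compounds plus 3 SD, cut at about 17% in these data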;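 note: assay run at fixed EC70 calcium of 1.6 mM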
LANA DNA inh – blocks KSHV LANA C-terminal domain binding to DNA. MBP-C-LANA/FAM-LBS DNA binding, fluorescence polarization. inhibition, % at 9 µM. 340,000 tested, 0.078% active;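 active = highest replicate inhibition at or above 60% at 9 µM, even if other replicates fall short; inactive = all replicates below 60% inhibition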
LANA-H2A inh – blocks KSHV LANA binding to histone H2A/H2B. Q9QR71. cell-free LANA-H2A/H2B peptide, fluorescence polarization. inhibition, % (concentration not given with the values). 320,000 tested, 0.6% active; in the data active = inhibition mostly above about 10%, no sharp cut-off; inactive = mostly below about 6.7%
Hits are given with their value; – = inactive; · = no result shown; + = active, no number.

SMILES	RTF Ca sens act	Keap1 Nrf2 FP	Cardiac RTF inh	LANA DNA inh	LANA-H2A inh
COc1ccc(-n2c(=S)[nH]c3cc(C(=O)Nc4ccc(OC)c(OC)c4)ccc3c2=O)cc1	–	–	–	–	126
CCC(C)N1CCC(Oc2ccc(C(=O)NCc3ccccn3)cc2)CC1 (stereo not given)	–	–	–	–	175
COc1ccc(C(Sc2ccccc2)c2ccccc2)cc1OC (stereo not given)	–	–	–	–	12.0
CC(C)c1nc(SCC(=O)N2CCCC2)c2c(=O)n(C)c(=O)n(C)c2n1	–	–	–	–	–
COc1cccc(Cn2cc(C)cc(NC(=O)NCc3ccccc3)c2=O)c1	–	–	–	–	23
O=C(CCSCc1ccc(Cl)cc1)NCc1cccnc1	–	–	–	–	+
O=C(NCc1ccc(Cl)cc1)C1CCN(c2cnccn2)CC1	30.2	–	–	–	–
CC(=O)c1ccc(NS(=O)(=O)c2ccc(C)cc2)cc1	–	–	–	–	–
Cc1sccc1C1C(C#N)=C(N)SC(N)=C1C#N	·	·	·	·	–
Cc1ccc(C2C(C#N)=C(N)Oc3cc(N)ccc32)cc1 (stereo not given)	–	–	–	–	–
CCOC(=O)C1C(=O)NC(SCC(N)=O)=C(C#N)C1c1ccccc1OCC (stereo not given)	37.8	–	–	–	–
CCN1C[C@@H]2[C@@H]3C(=O)N(Cc4ccccc4)C(=O)[C@@H]3[C@](CC)(C(=O)OC)N2C1=NCc1ccccc1	–	–	–	–	·
COc1ccc2c(CC(=O)O)cc(=O)oc2c1	–	–	–	–	–
N#Cc1cc(-c2ccccc2)c[nH]c1=O	–	–	–	–	–
O=C(NC1CC2CCCC(C1)N2C(=S)Nc1ccccc1Cl)C1CC1 (stereo not given)	–	–	–	–	–
CCN1C(=O)S/C(=C\c2ccc(N3CCOCC3)cc2C)C1=O	–	–	–	–	–
O=C(Nc1ccccc1)c1ccc(NCCc2ccccc2)c([N+](=O)[O-])c1	96	–	–	–	–
CC1(C)Cc2ccccc2C(C(Cc2ccccc2)C(N)=O)=N1 (stereo not given)	–	–	–	–	6.5
Cc1cccc(N2C(=O)CN(Cc3cccs3)C2=S)c1	–	–	–	–	+
CCCCc1nc2cc(C(=O)N3CCCCC3CCNC(C)=O)ccc2o1 (stereo not given)	–	–	–	–	–
C/C(=N\N=C1/NC(=O)C(C)S1)c1ccc([N+](=O)[O-])cc1 (stereo not given)	–	–	–	–	15.7
O=C(Nn1c(-c2ccc(F)cc2)nc2ccccc2c1=O)C1CCCCC1	–	–	–	–	–
O=C(NC1(O)C(=O)c2ccccc2C1=O)c1ccccc1	–	–	–	–	–
O=C(Cn1ccc2cc(S(=O)(=O)N3CCCC3)ccc21)NCCc1ccccc1	–	–	–	–	12
O=C(O)c1nn(CCOc2ccc(Br)cc2)c(=O)c2ccccc12	–	–	–	–	13.2
SMILES	RTF Ca sens act	Keap1 Nrf2 FP	Cardiac RTF inh	LANA DNA inh	LANA-H2A inh
COC(=O)c1ccccc1NC(=S)N(Cc1ccc2c(c1)OCO2)Cc1cc2cccc(C)c2[nH]c1=O	–	–	–	–	–
O=C(O)c1cccc(CN2C(=O)c3ccccc3C2=O)c1	–	–	–	–	–
O=C(CSc1ccc2nnc(-c3cccnc3)n2n1)Nc1ccc(F)cc1	–	–	–	–	30.9
O=C(CSc1nccc2ccccc12)N1CCN(Cc2ccc3c(c2)OCO3)CC1	–	–	–	–	–
COc1cccc(NC(=O)NC2CCN(CC(=O)Nc3ccccc3[N+](=O)[O-])CC2)c1	–	–	–	–	–
C[C@]12CC[C@@H]3c4ccc(O)cc4C(=O)C[C@H]3[C@@H]1CC[C@@H]2O	–	–	–	–	3.5
COC(=O)CC(=O)O[C@H]1C=C[C@@H](NC(=O)OC(C)(C)C)C1	–	–	–	–	·
Cc1ccc(S(=O)(=O)N2CCN(C(=O)c3ccc(N4CCC(C)CC4)c([N+](=O)[O-])c3)CC2)cc1	–	–	–	–	·
CC1=Nc2ccccc2/C1=C\c1nc(-c2ccc(F)cc2)oc1O	84	–	–	–	–
